This note sets out measurements from PubChem BioAssay (NCI).

This is part of a sample that, as a whole, favours compounds with a hit. Of some 83,000 tested, about 20% had one in any assay.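 Plates (96-well) were seeded with cells, treated with compound at one concentration, and incubated for 48 hours before percent growth was determined.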 A number with no mark means an inactive call. Active and inactive are the calls of the source. The calls were made as follows: active = growth percent below 10; inactive = the rest.

The first test has as its system UO-31 renal. In words: NCI-60 one-dose screen, 48 h (100 = growth as untreated, 0 = no growth, -100 = all killed). The conditions noted are these: 10 µM unless noted.
For `COc1ccc(-c2cc(Cc3cccs3)c(=O)n(Cn3cncn3)n2)cc1`, the growth was 86.4%.

As for `CC1=CSC2=NCCN12`, the growth was 77.6%.

Take `Cc1ccc(NC(=O)Nc2ccc(-c3cccnc3)cc2N2CCC(CO)CC2)cc1`: the growth was 81.2%.

Consider `COc1ccc2c(c1)C(=O)c1c-2c(OCCCN(C)C)nc2cc(Br)ccc12`, for which the growth was -34.7% (active).

With `CCC(CC)NCCCCCNc1cc(OC)cc2cccnc12`, the growth was 71.2%.

Turning to `COc1cc(C2C=C(c3ccc(C)cc3)Nc3nc(SC)[nH]c(=O)c32)ccc1Oc1ccnc2cc(Cl)ccc12` (centres undefined), the growth is 57.8%.

With `O=c1[nH]c(=O)n(C2CC(O)C(CO)O2)cc1C(F)(F)F` (centres undefined), the growth is 23.5%.

For the compound `Nc1nc(Cl)c2[nH]cnc2n1`, the growth is 93.5%.

In the case of `OC(CCC(O)(c1ccccc1)c1ccccc1)(c1ccccc1)c1ccccc1`, the growth was 74.7%.

With `C[C@]12C[C@H](O)[C@H]3[C@@H](CCC4=CC(=O)CC[C@@]43C)[C@@H]1CC[C@@H]2C(=O)CO`, the growth was 89.6%.

As to `COC(=O)[C@]12CC[C@@H](C)[C@H](C)[C@@H]1C1=CC[C@@H]3[C@@]4(C)C=C(O)C(=O)[C@@]5(C)COC(=C54)C[C@@]3(C)[C@]1(C)CC2`, the growth is -50.2% (active).

Take `C=C(C)[C@@H]1C/C=C(/C=O)CC[C@@H]2O[C@@]2(C)CC/C=C(\C)CC1`: the growth was 122%.

`CCCOc1ccc2c(c1)CC[C@@H]1[C@@H]2CC[C@@]2(C)[C@H]1CC[C@]2(C)O`: the growth was 69.9%.

`C/C(=N\N1CC(=O)NC1=O)c1ccc([N+](=O)[O-])o1`: the growth is 85.1%.

With `CCC1=C(c2ccc(OC)cc2)C(C)(C)Oc2cc(O)c(CN3CCCC3)cc21`, the growth was 55.8%.

For `COc1ccc(Cn2cc3c(c2-c2ccccc2)CCc2cncnc2-3)cc1`, the growth was 55.2%.

In the case of `CCC(CCC(C)C1CCC2C3CC=C4CC(O)CCC4(C)C3CCC12C)C(C)C` (centres undefined) (tested in a mixture with another compound), the growth was 93.6%.

As for `COc1cc(OC)c2sc(-c3ccc(-n4cncc4-c4ccc(N)cc4)cc3)nc2c1`, the growth is 49.2%.

Regarding `CCn1c2c(c3ccccc31)SC1c3cccn3CCN1C2=S` (centres undefined), the growth was 84.9%.

For `COc1ccc(CCN2CCCN3C2=Nc2ccccc2S3(=O)=O)cc1`, the growth was 53.4%.

Take `O=C(Nc1ncc([N+](=O)[O-])s1)c1cccc([N+](=O)[O-])c1`: the growth was 63.4%.

On to `N#Cc1cnc2cc(OC[C@H](O)CO)c(NC(=O)CC3CSSC3)cc2c1Nc1ccc(OCc2cccc(F)c2)c(Cl)c1`, for which the growth was 47.6%.

Regarding `O=C(CSCC(=O)N/N=C/c1ccccc1O)N/N=C\c1ccccc1O`, the growth was 7.47% (active).

For `CC(C)(C)c1ccc(S(=O)(=O)O)s1`, the growth is 40.1%.

For `CSC1=Nc2c(c(C)c(-c3ccccc3)n2CCCN2CCCCC2)C2=NC(=O)C[C@H](C)N12`, the growth is 56.6%.

Turning to `CC(=O)Oc1ccc(C23c4ccccc4C2(OC(C)=O)c2cc(OC(C)=O)ccc23)cc1` (centres undefined), the growth is 11%.

`COc1ccc2c(c1)C(=O)c1c-2c(OCCN(C)C)nc2cc(OC)ccc12`: the growth is -43.7% (active).

Turning to `O=C1NCN(CCO)CN1`, the growth was 97.2%.

As for `CC(=O)NCCSC(=O)C(=O)SCCNC(C)=O`, the growth is 95.7%.

Turning to `CCc1[nH]nc(-c2ccc(OC)cc2)c1-c1ccccc1OCCN(CC)CC`, the growth is 67.3%.

Take `Cc1cc(NC(=O)Nc2cccc3ccccc23)no1`: the growth is 89%.

In the case of `NC(=O)c1ccccc1NC(=O)c1ccccc1Cl`, the growth was 82.8%.

`CCCCCCCC/C=C\CCCCCCCCOc1ccccc1CC(=O)NCC[N+]1(C)CCCC1`: the growth was 99.2%.

Regarding `c1ccc(-n2nnnc2-c2cccc3ccccc23)cc1`, the growth is 28.7%.

Regarding `O=C1c2ccccc2C(=O)c2c1cccc2-n1nnc2ccccc21`, the growth is 76%.

Turning to `CCC(O)C(C)(C)C` (centres undefined), the growth was 101%.

On to `Clc1ccc([C@@H]2C[C@@H]3Cc4cc(Br)c5ccccc5c4N2O3)c(Cl)c1`, for which the growth was 64%.

Another test concerns TK-10 renal. The description is as above. The conditions noted are these: 10 µM unless noted.
In the case of `COc1ccc(-c2cc(Cc3cccs3)c(=O)n(Cn3cncn3)n2)cc1`, the growth was 113%.

`CC1=CSC2=NCCN12`: the growth is 97.7%.

On to `Cc1ccc(NC(=O)Nc2ccc(-c3cccnc3)cc2N2CCC(CO)CC2)cc1`, for which the growth is 16.5%.

Regarding `COc1ccc2c(c1)C(=O)c1c-2c(OCCCN(C)C)nc2cc(Br)ccc12`, the growth was 76.7%.

For the compound `CCC(CC)NCCCCCNc1cc(OC)cc2cccnc12`, the growth is 83.5%.

In the case of `COc1cc(C2C=C(c3ccc(C)cc3)Nc3nc(SC)[nH]c(=O)c32)ccc1Oc1ccnc2cc(Cl)ccc12` (centres undefined), the growth was 78.2%.

Turning to `O=c1[nH]c(=O)n(C2CC(O)C(CO)O2)cc1C(F)(F)F` (centres undefined), the growth is 64.8%.

For the compound `Nc1nc(Cl)c2[nH]cnc2n1`, the growth was 103%.

`OC(CCC(O)(c1ccccc1)c1ccccc1)(c1ccccc1)c1ccccc1`: the growth is 107%.

On to `C[C@]12C[C@H](O)[C@H]3[C@@H](CCC4=CC(=O)CC[C@@]43C)[C@@H]1CC[C@@H]2C(=O)CO`, for which the growth was 108%.

With `COC(=O)[C@]12CC[C@@H](C)[C@H](C)[C@@H]1C1=CC[C@@H]3[C@@]4(C)C=C(O)C(=O)[C@@]5(C)COC(=C54)C[C@@]3(C)[C@]1(C)CC2`, the growth was -62.3% (active).

With `C=C(C)[C@@H]1C/C=C(/C=O)CC[C@@H]2O[C@@]2(C)CC/C=C(\C)CC1`, the growth was 114%.

As to `CCCOc1ccc2c(c1)CC[C@@H]1[C@@H]2CC[C@@]2(C)[C@H]1CC[C@]2(C)O`, the growth was 69.3%.

Turning to `C/C(=N\N1CC(=O)NC1=O)c1ccc([N+](=O)[O-])o1`, the growth is 105%.

As to `CCC1=C(c2ccc(OC)cc2)C(C)(C)Oc2cc(O)c(CN3CCCC3)cc21`, the growth was 94.3%.

Take `COc1ccc(Cn2cc3c(c2-c2ccccc2)CCc2cncnc2-3)cc1`: the growth is 109%.

As for `CCC(CCC(C)C1CCC2C3CC=C4CC(O)CCC4(C)C3CCC12C)C(C)C` (centres undefined) (tested in a mixture with another compound), the growth is 139%.

As for `COc1cc(OC)c2sc(-c3ccc(-n4cncc4-c4ccc(N)cc4)cc3)nc2c1`, the growth was 70%.

Consider `CCn1c2c(c3ccccc31)SC1c3cccn3CCN1C2=S` (centres undefined), for which the growth is 89%.

In the case of `COc1ccc(CCN2CCCN3C2=Nc2ccccc2S3(=O)=O)cc1`, the growth was 61.1%.

As to `O=C(Nc1ncc([N+](=O)[O-])s1)c1cccc([N+](=O)[O-])c1`, the growth is 23.4%.

Consider `N#Cc1cnc2cc(OC[C@H](O)CO)c(NC(=O)CC3CSSC3)cc2c1Nc1ccc(OCc2cccc(F)c2)c(Cl)c1`, for which the growth is -70.5% (active).

In the case of `O=C(CSCC(=O)N/N=C/c1ccccc1O)N/N=C\c1ccccc1O`, the growth is 24.4%.

Take `CC(C)(C)c1ccc(S(=O)(=O)O)s1`: the growth is 110%.

Take `CSC1=Nc2c(c(C)c(-c3ccccc3)n2CCCN2CCCCC2)C2=NC(=O)C[C@H](C)N12`: the growth is 48.7%.

Consider `CC(=O)Oc1ccc(C23c4ccccc4C2(OC(C)=O)c2cc(OC(C)=O)ccc23)cc1` (centres undefined), for which the growth is 63.9%.

For the compound `COc1ccc2c(c1)C(=O)c1c-2c(OCCN(C)C)nc2cc(OC)ccc12`, the growth is 28.5%.

For `O=C1NCN(CCO)CN1`, the growth is 107%.

For `CC(=O)NCCSC(=O)C(=O)SCCNC(C)=O`, the growth is 128%.

In the case of `CCc1[nH]nc(-c2ccc(OC)cc2)c1-c1ccccc1OCCN(CC)CC`, the growth was 109%.

With `Cc1cc(NC(=O)Nc2cccc3ccccc23)no1`, the growth was 146%.

Turning to `NC(=O)c1ccccc1NC(=O)c1ccccc1Cl`, the growth was 141%.

In the case of `CCCCCCCC/C=C\CCCCCCCCOc1ccccc1CC(=O)NCC[N+]1(C)CCCC1`, the growth was 70.5%.

Take `c1ccc(-n2nnnc2-c2cccc3ccccc23)cc1`: the growth is 13.8%.

Turning to `O=C1c2ccccc2C(=O)c2c1cccc2-n1nnc2ccccc21`, the growth is 121%.

Regarding `CCC(O)C(C)(C)C` (centres undefined), the growth was 98.8%.

As to `Clc1ccc([C@@H]2C[C@@H]3Cc4cc(Br)c5ccccc5c4N2O3)c(Cl)c1`, the growth was 90.2%.
